# From PubChem BioAssay (NCATS)
# Inconclusive results are not listed. Values without a mark were called inactive. The source made the active and inactive calls. Calls follow the shape of the dose curve; as a rule, active = well fitted inhibition curve with a large enough effect; inconclusive = small, poorly fitted or top-dose-only effect; inactive = flat fitted curve, though single readings scatter.
# System: CP192
# Test: qHTS profiling for inhibitors of Plasmodium falciparum proliferation (AID 504749); also: nearly all actives have a fitted effect of over 60% in size;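 as to activity, negative = inhibition: 0% = DMSO vehicle and full inhibition = artemisinin control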
# Conditions: P. falciparum in erythrocytes, SYBR Green DNA, 72 h; series mostly up to 28.7 µM; activity, negative = inhibition: at the top concentration
# How it was run: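 Parasite proliferation within erythrocytes, 72 h exposure. Endpoint: SYBR Green I fluorescence after overnight lysis at room temperature. Controls: 0.29 uM artemisinin, DMSO.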
# Potency is read from the fitted curve at half-maximal effect.
Structure (SMILES),"activity, negative = inhibition",Potency
S=P(N1CC1)(N1CC1)N1CC1,-1.63%,–
COc1ccc(-c2ccc3cc(C(=O)O)ccc3c2)cc1C12CC3CC(CC(C3)C1)C2,-0.199%,–
COC(=O)Nc1nc2ccc(C(=O)c3ccccc3)cc2[nH]1,-22% [at 12.8 µM],–
COc1ccc2cc3[n+](cc2c1OC)CCc1cc2c(cc1-3)OCO2,–,0.849 µM (active)
CNNCc1ccc(C(=O)NC(C)C)cc1,3.68%,–
N=C(N)c1ccc(OCCCCCOc2ccc(C(=N)N)cc2)cc1,–,1.07 µM (active)
Oc1c(Cl)cc(Cl)c2cccnc12,-25.7%,–
CCc1cc(C(N)=S)ccn1,0.0933%,–
CC(C)Cn1cnc2c(N)nc3ccccc3c21,1.47%,–
CCCc1nc(C)c2c(=O)[nH]c(-c3cc(S(=O)(=O)N4CCN(CC)CC4)ccc3OCC)nn12,-17.7%,–
CC(C)(Sc1cc(C(C)(C)C)c(O)c(C(C)(C)C)c1)Sc1cc(C(C)(C)C)c(O)c(C(C)(C)C)c1,-0.753% [at 12.8 µM],–
COc1cc(NCc2ccc3nc(N)nc(N)c3c2C)cc(OC)c1OC,–,3.01 µM (active)
CCCCOc1ccc(CC(=O)NO)cc1,–,4.05 µM (active)
Cc1nnc(NS(=O)(=O)c2ccc(N)cc2)s1,-16.9%,–
Nc1nc(N)c2nc(CNc3ccc(C(=O)NC(CCC(=O)O)C(=O)O)cc3)cnc2n1 (stereo not given),0.0888%,–
CCOC(=O)[C@H](CCc1ccccc1)N[C@H]1CS[C@H](c2cccs2)CN(CC(=O)O)C1=O,-6.68%,–
CNC(=O)c1cc(Oc2ccc(NC(=O)Nc3ccc(Cl)c(C(F)(F)F)c3)cc2)ccn1,–,10.7 µM (active)
CCc1c2c(nc3ccc(OC(=O)N4CCC(N5CCCCC5)CC4)cc13)-c1cc3c(c(=O)n1C2)COC(=O)[C@]3(O)CC,0.242%,–
CC(C)NCC(O)c1ccc(NS(C)(=O)=O)cc1 (stereo not given),–,inactive
CC(C)OC(=O)C(C(=O)OC(C)C)=C1SC=CS1,7.2%,–
CC[C@H](C)C(=O)O[C@H]1C[C@@H](C)C=C2C=C[C@H](C)[C@H](CC[C@@H]3C[C@@H](O)CC(=O)O3)[C@H]21,0.271%,–
O=c1cc(O)c(Cl)c[nH]1,5.84%,–
CC(=O)Oc1ccccc1C(=O)Nc1ncc([N+](=O)[O-])s1,-0.437%,–
COc1ccc(C(=O)CC(=O)c2ccc(C(C)(C)C)cc2)cc1,-2.06%,–
CNC1CCCN(c2c(F)cc3c(=O)c(C(=O)O)cn(C4CC4)c3c2OC)C1 (stereo not given),2.04%,–
